# Structures can show the parent of a compound that is named as a salt.
# Columns and labels:
# Conditions in all cases: 10 µM; exposure time 6 h
# [1] = tested on: Danio rerio larvae (5 dpf); test: difference in excitability vs DMSO (percentage points); higher = more excitable than DMSO
# How it was run: (§1)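 Wild-type 5 dpf zebrafish larvae in 96-well plates were given 100 µL egg water containing library compound at 10 µM final for 6 h. After 3 h of exposure, plates at 28.5 ℃ were photographed every 6 s during a 3-h programme of moving lines and 100 ms, 400Hz tones. Z-LaP Tracker (a DeepLabCut model) quantified each behaviour, averaged over 48 larvae per compound. Values are the compound mean minus the DMSO-vehicle control, in percentage points.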
# [2] = tested on: Danio rerio larvae (5 dpf); test: difference in startle response vs DMSO (percentage points); higher = stronger startle than DMSO
# How it was run: as §1
# [3] = tested on: Danio rerio larvae (5 dpf); test: difference in activity during first hour vs DMSO (percentage points); higher = more activity than DMSO
# How it was run: as §1
# [4] = tested on: Danio rerio larvae (5 dpf); test: difference in habituation to acoustic stimuli vs DMSO (percentage points); higher = more habituation than DMSO
# How it was run: as §1
# [5] = tested on: Danio rerio larvae (5 dpf); test: difference in combined optomotor response to red, green and blue moving lines vs DMSO (percentage points); higher = stronger optomotor response than DMSO
# How it was run: as §1
Compound,difference in excitability [1],difference in startle response [2],difference in activity during first hour [3],difference in habituation to acoustic stimuli [4],difference [5]
CCCCC1=NC2(CCCC2)C(=O)N1Cc1ccc(-c2ccccc2-c2nnn[nH]2)cc1 [Irbesartan],5.86,-3.98,6.09,-4.93,5.61
N[C@@H](CC(=O)N1CCn2c(nnc2C(F)(F)F)C1)Cc1cc(F)c(F)cc1F [(-)-Sitagliptin (phosphate)],10.7,-0.289,-10.7,-3.48,-5.35
CCCCc1ncc(/C=C(\Cc2cccs2)C(=O)O)n1Cc1ccc(C(=O)O)cc1 [Eprosartan (mesylate)],7.16,-7.77,-8.19,-4.96,5.89
CCCN(CCc1cccs1)[C@H]1CCc2c(O)cccc2C1 [Rotigotine],20.1,-3.78,-23.8,-14.4,-15.9
NS(=O)(=O)c1cc2c(cc1Cl)NCNS2(=O)=O [Hydrochlorothiazide],-7.7,3.06,2.42,1.66,2
C[N+]1(C)[C@@H]2CC[C@H]1C[C@@H](OC(=O)C(O)c1ccccc1)C2 (stereo not given in full) [Methylhomatropine (bromide)],5.63,0.325,2.46,1.2,-3.01
CCC1(C)CC(=O)NC1=O (stereo not given) [Ethosuximide],2.89,4.52,-3.89,4.09,0.956
CC[C@@H]1/C=C(\C)C[C@H](C)C[C@H](OC)[C@H]2O[C@@](O)(C(=O)C(=O)N3CCCC[C@H]3C(=O)O[C@H](/C(C)=C/[C@@H]3CC[C@H](Cl)[C@H](OC)C3)[C@H](C)[C@@H](O)CC1=O)[C@H](C)C[C@@H]2OC [Pimecrolimus],12,-9.07,23,-1.18,-12.6
C#C[C@]1(O)CC[C@H]2[C@@H]3CCc4cc(O)ccc4[C@H]3CC[C@@]21C [Ethynyl Estradiol],3.58,-3.27,-24,-11,-17.5
COC1=CC(=O)C[C@@H](C)[C@]12Oc1c(Cl)c(OC)cc(OC)c1C2=O [Griseofulvin],3.76,5.64,19.9,2.87,8.4
O=C(O[C@H]1CN2CCC1CC2)N1CCc2ccccc2[C@@H]1c1ccccc1 [Solifenacin (succinate)],3.16,-8.09,25.6,-1.09,1.96
CCc1cc2c(cc1N1CCC(N3CCOCC3)CC1)C(C)(C)c1[nH]c3cc(C#N)ccc3c1C2=O,-3.24,3.84,9.56,0.995,0.182
C[C@]12CC[C@@H]3c4ccc(O)cc4CC[C@H]3[C@@H]1CC[C@@H]2O [17β-Estradiol],14.6,-4.36,-22.1,-4.38,-11.6
NC(=O)c1ncn([C@@H]2O[C@H](CO)[C@@H](O)[C@H]2O)n1 [Ribavirin],3.64,-0.473,21.8,-4.01,5.68
NC1=NCC2c3ccccc3Cc3ccccc3N12 (stereo not given) [Epinastine (hydrochloride)],13,-2.41,14.1,4.49,7.56
CNS(=O)(=O)CCc1ccc2[nH]cc(C3CCN(C)CC3)c2c1 [Naratriptan (hydrochloride)],8.93,2.03,-1.59,7.18,-2.72
CN[C@H]1CC[C@@H](c2ccc(Cl)c(Cl)c2)c2ccccc21 [Sertraline (hydrochloride)],8.65,9.23,-22.3,-4.17,-15.1
CC(=O)OCC(=O)[C@@]1(OC(C)=O)[C@@H](C)C[C@H]2[C@@H]3C[C@H](F)C4=CC(=O)C=C[C@]4(C)[C@@]3(F)[C@@H](O)C[C@@]21C [Diflorasone Diacetate],10.5,-5.05,-4.84,-1.12,-4.79
CC(=O)NCCCS(=O)(=O)O [Acamprosate (calcium salt)],5.62,1.29,-8.55,7.23,4.69
Clc1ccc(CCC(Cn2ccnc2)Sc2c(Cl)cccc2Cl)cc1 (stereo not given) [Butoconazole (nitrate)],9.05,-10.1,-20.7,-10.8,-16.7
CN(C)c1ccc(O)c2c1C[C@H]1C[C@H]3[C@H](N(C)C)C(O)=C(C(N)=O)C(=O)[C@@]3(O)C(O)=C1C2=O [Minocycline (hydrochloride hydrate)],3.95,-2.06,13.3,8.03,-2.24
Cc1cn([C@H]2C=C[C@@H](CO)O2)c(=O)[nH]c1=O [Stavudine],7.17,-2.71,-1.82,5.47,4.85
NS(=O)(=O)c1cc2c(cc1C(F)(F)F)NC(Cc1ccccc1)NS2(=O)=O (stereo not given) [Bendroflumethiazide],1.38,-5.47,3.78,-7.63,-4.26
CC1(C)S[C@@H]2[C@H](NC(=O)[C@H](N)c3ccc(O)cc3)C(=O)N2[C@H]1C(=O)O [Amoxicillin (hydrate)],2.37,8.42,13.1,5.1,8.79
O=C(O)c1cn(C2CC2)c2cc(N3CCNCC3)c(F)cc2c1=O [Ciprofloxacin (hydrochloride)],5.21,-3.39,16.5,2.26,2.77

# Reference: the supplement of paper PMC10515830
